Shown are actives, neighbours in structure and some others; about 0.43% of the full set was active somewhere.
GAA inh: qHTS Assay for Inhibitors of Human alpha-Glucosidase as a Potential Chaperone Treatment of Pompe Disease; Lysosomal alpha-glucosidase (Homo sapiens), P10253; purified human GAA, 4-MU-alpha-glucoside fluorescence; Potency, µM (top dose mostly 76.9 µM), without a hit: top-dose activity change, negative = inhibition, most hits filed as inhibitors; 0.005% of 200,000 active; AID 1466, 2008;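 note: potency is the fitted concentration of half-maximal effect; plate controls were uninhibited enzyme wells for no effect and no-enzyme background for full effect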
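Fluorescence at Ex 365/Em 440 nm from 4-methylumbelliferone reported enzyme activity after 20 min at room temperature. Reactions used 4 nM enzyme and 400 uM substrate at pH 5.0; curves fitted with the Hill equation.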
GAA glycogen mod: qHTS Assay for Inhibitors and Activators of Human alpha-Glucosidase Cleavage of Glycogen. recombinant GAA, glycogen substrate, Amplex Red glucose oxidase fluorescence. Potency, µM (top dose mostly 76.4 µM), for the others: top-dose activity change, negative = inhibition, actives largely listed as inhibitors. AID 2100, 2009. 0.38% of 300,000 active. Lysosomal alpha-glucosidase (Homo sapiens), P10253;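 note: potency is the fitted concentration of half-maximal effect; 0% = full enzyme reaction and -100% = no-enzyme basal signal; the screen sought inhibitors and activators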
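Natural-substrate format: glycogen cleavage by 4 nM human enzyme, glucose read by Amplex Red coupling (Ex 573, Em 610 nm). Normalized to enzyme and no-enzyme controls.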
GLA inh pH 4.5: qHTS Assay for Inhibitors of Human alpha-Galactosidase at pH 4.5 | Alpha-galactosidase A (Homo sapiens), P06280 | AID 1467, 2008 | purified enzyme, 4-MU-alpha-Gal fluorescence, pH 4.5 | activity change, negative = inhibition, % at 105 µM | 230,000 tested, under 10 active;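 note: 0% = full activity with enzyme and -100% = basal without enzyme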
aGal spleen mod: qHTS Assay for Inhibitors and Activators of Human alpha-Galactosidase From Spleen Homogenate | Potency, µM (doses to about 80 µM), without a hit: at the top dose activity change, negative = inhibition, hits mostly inhibitors | human spleen homogenate, 4MU-alpha-Gal fluorescence, 40 min | 0.008% of 240,000 active;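 note: potency is the fitted concentration of half-maximal effect; 0% = enzyme with vehicle and -100% = no enzyme basal signal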
Target sequence (P06280 32-429 limits assumed): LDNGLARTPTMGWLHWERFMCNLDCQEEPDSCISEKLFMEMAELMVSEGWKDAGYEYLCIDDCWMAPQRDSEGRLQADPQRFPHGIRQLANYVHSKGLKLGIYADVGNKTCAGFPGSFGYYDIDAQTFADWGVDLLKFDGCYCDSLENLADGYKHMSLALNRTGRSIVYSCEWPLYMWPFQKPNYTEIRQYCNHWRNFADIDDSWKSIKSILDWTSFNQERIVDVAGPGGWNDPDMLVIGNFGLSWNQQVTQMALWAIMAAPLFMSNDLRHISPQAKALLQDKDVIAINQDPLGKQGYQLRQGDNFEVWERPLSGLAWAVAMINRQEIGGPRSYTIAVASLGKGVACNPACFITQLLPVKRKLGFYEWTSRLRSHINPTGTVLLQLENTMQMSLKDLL
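Human spleen homogenate (1 ug) was the enzyme source, with 4-methylumbelliferyl-alpha-D-galactopyranoside (1 mM final) in pH 5.0 citrate buffer with 0.01% Tween-20. Compounds were titrated; after 40 min at 37C, NaOH/glycine stop, 4-MU fluorescence read; AC50 from Hill fits.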
aGlu spleen mod: qHTS Assay for Inhibitors and Activators of Human alpha-Glucosidase From Spleen Homogenate | Lysosomal alpha-glucosidase (Homo sapiens), P10253 | human spleen homogenate, 4-MU-alpha-glucoside fluorescence | Potency, µM (highest dose often 79.9 µM), for inactives: at the top dose activity change, negative = inhibition, actives largely listed as inhibitors | 0.006% of 240,000 active;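 note: potency is the fitted concentration of half-maximal effect; 0% = enzyme with vehicle and -100% = no enzyme basal signal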
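Human spleen homogenate (1 ug) incubated with compounds and 1 mM 4-methylumbelliferyl-alpha-D-glucopyranoside in pH 5.0 citrate/phosphate buffer, 37 C, 40 min. Stopped at pH 10; 4-MU fluorescence (Ex 365/Em 440 nm); AC50 by Hill fit.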
N370S GC: qHTS Assay for Inhibitors and Activators of N370S glucocerebrosidase as a Potential Chaperone Treatment of Gaucher Disease; Lysosomal acid glucosylceramidase (Homo sapiens), P04062; 0.092% of 330,000 active; Potency, µM (top dose mostly 59.4 µM), for the others: at the top dose activity change, negative = inhibition, usual class: inhibitors; N370S GC spleen homogenate, 4MU-glucoside fluorescence;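 note: potency is the fitted concentration of half-maximal effect; 0% = full enzyme activity and -100% = no enzyme basal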
The depositor's hits bear a star; [ ] = another dose, or the depositor's remark. Calls come from the whole dose curve; as a rule, active = well fitted curve in the direction sought with a large enough effect; inconclusive = small, poorly fitted or top-dose-only effect, or another doubt; inactive = no such curve, though single readings can be large; an effect the other way counts as inactive or inconclusive.

Results for CCN1CCOC(=O)C1CC(=O)Nc1cc(Cl)ccc1C (centres undefined) ?
GAA glycogen mod: -7%[76.3 µM]

How did CC1(C)CC(=O)C=C(NNC(=O)c2ccccc2O)C1 do in these assays?
GAA inh: -11%; GAA glycogen mod: 45µM*; GLA inh pH 4.5: 0; aGal spleen mod: 0%; aGlu spleen mod: 2%; N370S GC: 9%

What do the screens show for `CCCCC/C=C\C=C\[C@H](O)CCCCCCCC(=O)O`?
aGal spleen mod: -10%; aGlu spleen mod: -1%; N370S GC: 19%

How did O=C1C2=C(C(=O)c3ccccc31)C1O[C@](c3ccsc3)(Cc3ccccc31)O2 do in these assays?
GAA glycogen mod: -3%[15.3 µM]; N370S GC: 1%[12.8 µM]

Results for Cc1ccc(-c2nc3cnccn3c2Nc2ccc3c(c2)OCO3)o1 ?
GAA inh: inconclusive; GAA glycogen mod: 7.9µM*; GLA inh pH 4.5: inconclusive; aGal spleen mod: -8%; aGlu spleen mod: -6%; N370S GC: 0%

How did CCCCn1cnc2c(c(-c3ccccc3)c(-c3ccccc3)n2Cc2ccco2)c1=N do in these assays?
GAA glycogen mod: 4%; GLA inh pH 4.5: -3; aGal spleen mod: -1%; aGlu spleen mod: 2%; N370S GC: inconclusive

What do the screens show for `COc1ccc(Nc2nc(-c3cccs3)nc3ccccc23)cc1`?
GAA inh: -11%; GAA glycogen mod: -9%; GLA inh pH 4.5: -9; aGal spleen mod: -2%; aGlu spleen mod: -8%; N370S GC: 1.1µM*

Results for Cc1cc(NC(=O)CN2CCN(S(=O)(=O)c3ccc(Cl)cc3)CC2)no1 ?
GAA inh: -6%; GAA glycogen mod: 1%; GLA inh pH 4.5: 2; aGal spleen mod: 1%; aGlu spleen mod: -4%; N370S GC: -3%

What do the screens show for `COc1cc(SC)ccc1C(=O)N1CCN(c2ccc(O)cc2)CC1`?
GAA inh: 3%; GAA glycogen mod: 4µM*; GLA inh pH 4.5: 2; aGal spleen mod: 5%; aGlu spleen mod: 2%; N370S GC: -20%

How did COc1ccc(OC)c(/C=N/Nc2nncn2/N=C/c2cc(OC)ccc2OC)c1 do in these assays?
GAA inh: 1%; GAA glycogen mod: -9%; GLA inh pH 4.5: -13; aGal spleen mod: 5%; aGlu spleen mod: -5%; N370S GC: 3%

How did Cc1ccc(/C=C2/CNC/C(=C\c3ccc(C)cc3)C2=O)cc1 do in these assays?
aGal spleen mod: 6%; aGlu spleen mod: 4%; N370S GC: -4%

How did Cc1cc(C(F)(F)F)nn1CC(=O)NNC(=S)Nc1ccc(F)cc1 do in these assays?
GAA inh: 0%; GAA glycogen mod: 40µM*; GLA inh pH 4.5: -1; aGal spleen mod: 4%; aGlu spleen mod: 0%

What do the screens show for `CCOc1ccc(N(CC(=O)NC2CCCC2)S(=O)(=O)c2c(C)[nH]c(=O)[nH]c2=O)cc1`?
GAA inh: -2%; GAA glycogen mod: -1%; GLA inh pH 4.5: 5; aGal spleen mod: -18%; aGlu spleen mod: -11%; N370S GC: 7.9µM*

How did Cc1c(C)n(Cc2ccc(F)cc2)c2ccc(C(=O)NCCN3CCOCC3)cc12 do in these assays?
GAA glycogen mod: 4%[76.3 µM]; N370S GC: 14µM*

What do the screens show for `C/C(=N\N1CCN(C)CC1)c1ccc(Cl)c(Cl)c1`?
GAA inh: 4%; GAA glycogen mod: 28µM*; GLA inh pH 4.5: 5; aGal spleen mod: 1%; aGlu spleen mod: 2%; N370S GC: -2%

How did CC(=O)N1CCN(CC(=O)Nc2cc([N+](=O)[O-])ccc2Cl)CC1 do in these assays?
GAA inh: 4%; GAA glycogen mod: 0%; GLA inh pH 4.5: -2; aGal spleen mod: 4%; aGlu spleen mod: 3%; N370S GC: -9%

Results for COCCNc1c(-c2ccc(OC)cc2)nc2ccc(Cl)cn12 ?
GAA inh: 7%; GAA glycogen mod: 5µM*; GLA inh pH 4.5: 9; aGal spleen mod: 4%; aGlu spleen mod: 8%; N370S GC: -24%

Results for COc1ccccc1CNc1ccnc(-c2ccccc2Cl)n1 ?
aGal spleen mod: -4%; aGlu spleen mod: -5%; N370S GC: inconclusive

Results for CC(Nc1nc(-c2ccccc2)nc2ccccc12)c1ccccc1 (centres undefined) ?
GAA inh: -1%; GAA glycogen mod: -12%; GLA inh pH 4.5: 5; aGal spleen mod: -1%; aGlu spleen mod: -1%; N370S GC: 5µM*

How did Cc1oc2c(O)c(O)ccc2c(=O)c1-c1ccc(Cl)cc1 do in these assays?
GAA glycogen mod: 7.1µM*; N370S GC: -9%

Results for CCOC(=O)N1CCN(c2ccccc2O)CC1 ?
GAA inh: -5%; GAA glycogen mod: 11µM*; GLA inh pH 4.5: 2; aGal spleen mod: 1%; aGlu spleen mod: -5%; N370S GC: -1%

What do the screens show for `Nc1cc(S(=O)(=O)Nc2cc(Cl)ccc2Cl)ccc1N1CCCC1`?
GAA glycogen mod: 18µM*; GLA inh pH 4.5: -3; aGal spleen mod: 1%; aGlu spleen mod: -5%; N370S GC: 14%

Results for CCOc1cc(/C=N/Nc2nnc(C)n2N)ccc1O ?
GAA glycogen mod: 11µM*; N370S GC: -13%

Results for COc1cccc(-c2nc(N(C)C)c3ccccc3n2)c1 ?
aGal spleen mod: -3%; aGlu spleen mod: 5%; N370S GC: -9%

What do the screens show for `CC(=O)N=c1sc2ccccc2n1C`?
GAA inh: -10%; GAA glycogen mod: 6%; GLA inh pH 4.5: -6; aGal spleen mod: 1%; aGlu spleen mod: 1%; N370S GC: 6%

Results for COc1ccc(C2=Nc3ccccc3OC2)cc1 ?
GAA inh: 0%; GAA glycogen mod: 25µM*; GLA inh pH 4.5: inconclusive; aGal spleen mod: 8%; aGlu spleen mod: 2%; N370S GC: 21%

What do the screens show for `CCC(=O)N1c2ccc(S(=O)(=O)CCC(=O)Nc3ccc(Br)c(C)c3)cc2CC1C` (centres undefined)?
GAA glycogen mod: 8%[76.3 µM]

Results for O=C(NNc1cc(N2CCOCC2)nc(N2CCOCC2)n1)c1ccc(Cl)c(Cl)c1 ?
GAA inh: -13%; GAA glycogen mod: -6%; GLA inh pH 4.5: -14; aGal spleen mod: 0%; aGlu spleen mod: -10%; N370S GC: 10%

How did Nc1nc(Nc2ccccc2F)sc1C(=O)c1ccc(Cl)cc1 do in these assays?
GAA glycogen mod: 8%[76.3 µM]
